# Test results: the supplement of paper PMC8728848
# The sample as a whole holds a higher share of the strongest signals than the screen did.
# What was measured:
# Test in all cases: glycan array binding signal (z-score within array); higher = stronger binding
# Settings in all cases: glycan notation: IUPAC condensed, linker removed
# [1] = target: Fuc(a1-2)Gal(b1-3)GalNAc(a1-3)[Fuc(a1-2)]Gal(b1-4)GlcNAc
# Method in brief: (§1)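 Glycan array data were curated from 3228 arrays in the Consortium for Functional Glycomics database and kept only where the protein sequence was available. Glycan names were converted to IUPAC-condensed notation, and columns mapping to the same glycan were averaged. The binding signal is a within-array Z-score, averaged across arrays of the same protein sequence at different concentrations or buffers and across linkers. Negative Z-scores can be read as non-binding.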
# [2] = target: Fuc(a1-2)Gal(b1-3)[Fuc(a1-4)]GlcNAc(b1-2)Man(a1-3)[Fuc(a1-2)Gal(b1-3)[Fuc(a1-4)]GlcNAc(b1-2)Man(a1-3)]Man(b1-4)GlcNAc(b1-4)GlcNAc
# Method in brief: as §1
# [3] = target: Fuc(a1-2)Gal(b1-4)GlcNAc(b1-2)[Fuc(a1-2)Gal(b1-4)GlcNAc(b1-4)]Man(a1-3)[Fuc(a1-2)Gal(b1-4)GlcNAc(b1-2)Man(a1-6)]Man(b1-4)GlcNAc(b1-4)GlcNAc
# Method in brief: as §1
# [4] = target: Fuc(a1-2)Gal(b1-4)GlcNAc(b1-6)GalNAc
# Method in brief: as §1
# [5] = target: Fuc(a1-2)Gal(b1-4)[Fuc(a1-3)]GlcNAc(b1-2)Man(a1-3)[Fuc(a1-2)Gal(b1-4)[Fuc(a1-3)]GlcNAc(b1-2)Man(a1-6)]Man(b1-4)GlcNAc(b1-4)[Fuc(a1-6)]GlcNAc
# Method in brief: as §1
# [6] = target: Fuc(a1-2)Gal(b1-4)[Fuc(a1-3)]GlcNAc(b1-3)GalNAc
# Method in brief: as §1
# [7] = target: Fuc(a1-2)Gal3S(b1-4)GlcNAc
# Method in brief: as §1
# [8] = target: Fuc(a1-2)[Gal(a1-3)]Gal
# Method in brief: as §1
# [9] = target: Fuc(a1-2)[Gal(a1-3)]Gal(b1-3)GlcNAc(b1-2)Man(a1-3)[Fuc(a1-2)[Gal(a1-3)]Gal(b1-3)GlcNAc(b1-2)Man(a1-6)]Man(b1-4)GlcNAc(b1-4)[Fuc(a1-6)]GlcNAc
# Method in brief: as §1
# [10] = target: Fuc(a1-2)[Gal(a1-3)]Gal(b1-4)GlcNAc(b1-2)Man(a1-3)[Fuc(a1-2)[Gal(a1-3)]Gal(b1-4)GlcNAc(b1-2)Man(a1-6)]Man(b1-4)GlcNAc(b1-4)GlcNAc
# Method in brief: as §1
# [11] = target: Fuc(a1-2)[GalNAc(a1-3)]Gal(b1-3)GlcNAc(b1-2)Man(a1-3)[Fuc(a1-2)[GalNAc(a1-3)]Gal(b1-3)GlcNAc(b1-2)Man(a1-6)]Man(b1-4)GlcNAc(b1-4)[Fuc(a1-6)]GlcNAc
# Method in brief: as §1
# [12] = target: Fuc(a1-2)[GalNAc(a1-4)]Gal(b1-4)GlcNAc
# Method in brief: as §1
# [13] = target: Fuc(a1-3)GlcNAc
# Method in brief: as §1
# [14] = target: Fuc(a1-3)[Gal(b1-4)]GlcNAc(b1-6)GalNAc
# Method in brief: as §1
# [15] = target: Fuc(a1-3)[Gal(b1-4)]GlcNAc6S
# Method in brief: as §1
# [16] = target: Fuc(a1-3)[GalNAc(b1-4)]GlcNAc6S
# Method in brief: as §1
# [17] = target: Gal(a1-3)Gal(b1-4)Glc
# Method in brief: as §1
# [18] = target: Gal(a1-3)[Gal(a1-4)]Gal(b1-4)GlcNAc
# Method in brief: as §1
# [19] = target: Gal(b1-3)GlcNAc(b1-2)Man
# Method in brief: as §1
# [20] = target: Gal(b1-3)GlcNAc(b1-3)Gal(b1-4)Glc
# Method in brief: as §1
# [21] = target: Gal(b1-4)Glc
# Method in brief: as §1
# [22] = target: Gal(b1-4)GlcNAc(b1-3)Gal(b1-4)GlcNAc(b1-2)Man(a1-3)[Gal(b1-4)GlcNAc(b1-3)Gal(b1-4)GlcNAc(b1-2)Man(a1-6)]Man(b1-4)GlcNAc(b1-4)GlcNAc
# Method in brief: as §1
# [23] = target: Gal(b1-4)GlcNAc(b1-3)Gal(b1-4)GlcNAc(b1-3)Gal(b1-4)GlcNAc(b1-2)Man(a1-3)[Gal(b1-4)GlcNAc(b1-3)Gal(b1-4)GlcNAc(b1-3)Gal(b1-4)GlcNAc(b1-2)Man(a1-6)]Man(b1-4)GlcNAc(b1-4)GlcNAc
# Method in brief: as §1
# [24] = target: Gal3S(b1-4)Glc
# Method in brief: as §1
# [25] = target: Gal3S4S(b1-4)GlcNAc
# Method in brief: as §1
# [26] = target: GalNAc6S(b1-4)GlcNAc
# Method in brief: as §1
# [27] = target: Glc(a1-6)Glc(a1-6)Glc
# Method in brief: as §1
# [28] = target: GlcNAc(a1-4)Gal(b1-4)GalNAc
# Method in brief: as §1
# [29] = target: GlcNAc(b1-2)[GlcNAc(b1-6)]Man(a1-6)[GlcNAc(b1-4)][GlcNAc(b1-2)Man(a1-3)]Man(b1-4)GlcNAc(b1-4)GlcNAc
# Method in brief: as §1
# [30] = target: GlcNAc(b1-3)Gal(b1-4)GlcNAc(b1-3)Gal(b1-4)GlcNAc(b1-2)Man(a1-3)[GlcNAc(b1-3)Gal(b1-4)GlcNAc(b1-3)Gal(b1-4)GlcNAc(b1-2)Man(a1-6)]Man(b1-4)GlcNAc(b1-4)GlcNAc
# Method in brief: as §1
# [31] = target: GlcNAc(b1-3)Gal(b1-4)GlcNAc(b1-3)Gal(b1-4)GlcNAc(b1-3)Gal(b1-4)GlcNAc(b1-2)[GlcNAc(b1-3)Gal(b1-4)GlcNAc(b1-3)Gal(b1-4)GlcNAc(b1-3)Gal(b1-4)GlcNAc(b1-6)]Man(a1-6)[GlcNAc(b1-3)Gal(b1-4)GlcNAc(b1-3)Gal(b1-4)GlcNAc(b1-3)Gal(b1-4)GlcNAc(b1-2)Man(a1-3)]Man(b1-4)GlcNAc(b1-4)[Fuc(a1-6)]GlcNAc
# Method in brief: as §1
# [32] = target: GlcNAc(b1-4)[GlcNAc(b1-6)]GalNAc
# Method in brief: as §1
# [33] = target: Kdn(a2-3)Gal(b1-3)GlcNAc
# Method in brief: as §1
# [34] = target: Man(a1-2)Man(a1-3)[Man(a1-2)Man(a1-6)]Man(a1-6)[Man(a1-2)Man(a1-2)Man(a1-3)]Man
# Method in brief: as §1
# [35] = target: Man(a1-2)Man(a1-6)[Man(a1-3)]Man(a1-6)[Man(a1-2)Man(a1-2)Man(a1-3)]Man
# Method in brief: as §1
# [36] = target: Neu5Ac(a2-3)Gal(b1-4)GlcNAc(b1-3)Gal(b1-3)GlcNAc
# Method in brief: as §1
# [37] = target: Neu5Ac(a2-3)Gal(b1-4)GlcNAc(b1-3)Gal(b1-4)GlcNAc
# Method in brief: as §1
# [38] = target: Neu5Ac(a2-3)Gal(b1-4)GlcNAc(b1-3)Gal(b1-4)GlcNAc(b1-3)GalNAc
# Method in brief: as §1
# [39] = target: Neu5Ac(a2-3)GalNAc
# Method in brief: as §1
# [40] = target: Neu5Ac(a2-3)[GalNAc(b1-4)]Gal(b1-4)GlcNAc(b1-3)GalNAc
# Method in brief: as §1
# [41] = target: Neu5Ac(a2-3)[Neu5Ac(a2-6)]GalNAc
# Method in brief: as §1
# [42] = target: Neu5Ac(a2-6)Gal(b1-4)Glc
# Method in brief: as §1
# [43] = target: Neu5Ac(a2-6)Gal(b1-4)GlcNAc(b1-2)Man(a1-6)Man(b1-4)GlcNAc(b1-4)GlcNAc
# Method in brief: as §1
# [44] = target: Neu5Ac(a2-6)Gal(b1-4)GlcNAc(b1-2)Man(a1-6)[Gal(b1-4)GlcNAc(b1-2)Man(a1-3)]Man(b1-4)GlcNAc(b1-4)GlcNAc
# Method in brief: as §1
# [45] = target: Neu5Ac(a2-6)Gal(b1-4)GlcNAc(b1-3)Gal(b1-4)GlcNAc(b1-2)Man(a1-3)[Neu5Ac(a2-6)Gal(b1-4)GlcNAc(b1-3)Gal(b1-4)GlcNAc(b1-2)Man(a1-6)]GalNAc
# Method in brief: as §1
# [46] = target: Neu5Ac(a2-6)Gal(b1-4)GlcNAc(b1-3)Gal(b1-4)GlcNAc(b1-3)Gal(b1-4)GlcNAc
# Method in brief: as §1
# [47] = target: Neu5Ac(a2-6)Gal(b1-4)GlcNAc(b1-3)Gal(b1-4)GlcNAc(b1-3)Gal(b1-4)GlcNAc(b1-2)Man(a1-3)[Neu5Ac(a2-6)Gal(b1-4)GlcNAc(b1-3)Gal(b1-4)GlcNAc(b1-3)Gal(b1-4)GlcNAc(b1-2)Man(a1-6)]GalNAc
# Method in brief: as §1
# [48] = target: Neu5Ac(a2-6)Gal(b1-4)GlcNAc(b1-3)Gal(b1-4)GlcNAc(b1-6)[Gal(b1-3)]GalNAc
# Method in brief: as §1
# [49] = target: Neu5Ac(a2-8)Neu5Ac(a2-3)Gal(b1-3)GalNAc(b1-4)[Neu5Ac(a2-3)]Gal(b1-4)Glc
# Method in brief: as §1
# [50] = target: Neu5Ac(a2-8)Neu5Ac(a2-8)Neu5Ac
# Method in brief: as §1
# [51] = target: Neu5Ac(a2-8)Neu5Gc(a2-3)Gal(b1-4)GlcNAc
# Method in brief: as §1
# [52] = target: Neu5Gc(a2-8)Neu5Gc(a2-3)Gal(b1-4)GlcNAc
# Method in brief: as §1
# [53] = target: Neu5Gc(a2-8)Neu5Gc(a2-3)Gal(b1-4)GlcNAc(b1-3)Gal(b1-4)GlcNAc
# Method in brief: as §1
binder,measurement,setting,value
PX14375A-pdi-503-28-503 (Parabacteroides distasonis) (protein) PLGSPEAGDISEERQAFLRLTAVYSVMKDFRYTWSMQCFGDVLSNDATYSGSSNDAQTFTLLENYQYQADHTEILNKYRYSYQCINKANLFIRDMEMADDALFSKYDKEQMIGEAKFIRAYTYFELVKTFGGVPCYTGVLDLDHERLGRASVEEIYSVIEQDLNDAVSVLPKKSEVANYESSYAGRITKGAAIAMQTRIYLYEKKYDEVKKAFEKFQNECGGEYSLVAPEDYTWQFSLDGEHCSSSILEVNMYNSSTQSSYNVNNGNRHVLMSMPRNMTIGFGCAQPTQALADAYDAEGDVIRKKTTLLSTEEAIEIETAAKGDVAPVTDDRTGWYNRKLYLAPGQREENRGNNQPTNLRLIRLAEVYLNYAEACYFSGDIANAQKYLNEVRSHVNLAPKNHTGSQLFEDIMNERHLEFGMEGFRFFDVVRVGWGEKVFNGTKKAEFGAKTPFSAGAEVLPIPQTEIDISDGLITN,glycan array binding signal (z-score),[1],-1
same,glycan array binding signal (z-score),[2],0.809
same,glycan array binding signal (z-score),[3],1.43
same,glycan array binding signal (z-score),[4],0.828
same,glycan array binding signal (z-score),[5],-0.25
same,glycan array binding signal (z-score),[6],-0.279
same,glycan array binding signal (z-score),[7],0.279
same,glycan array binding signal (z-score),[8],0.139
same,glycan array binding signal (z-score),[9],1.43
same,glycan array binding signal (z-score),[10],-0.223
same,glycan array binding signal (z-score),[11],-0.166
same,glycan array binding signal (z-score),[12],-0.304
same,glycan array binding signal (z-score),[13],-0.753
same,glycan array binding signal (z-score),[14],-0.205
same,glycan array binding signal (z-score),[15],0.08
same,glycan array binding signal (z-score),[16],0.949
same,glycan array binding signal (z-score),[17],-0.124
same,glycan array binding signal (z-score),[18],2.05
same,glycan array binding signal (z-score),[19],-0.555
same,glycan array binding signal (z-score),[20],10.3
same,glycan array binding signal (z-score),[21],-0.065
same,glycan array binding signal (z-score),[22],5.38
same,glycan array binding signal (z-score),[23],2.49
same,glycan array binding signal (z-score),[24],-0.196
same,glycan array binding signal (z-score),[25],-0.718
same,glycan array binding signal (z-score),[26],-0.507
same,glycan array binding signal (z-score),[27],-0.184
same,glycan array binding signal (z-score),[28],0.594
same,glycan array binding signal (z-score),[29],-0.508
same,glycan array binding signal (z-score),[30],1.59
same,glycan array binding signal (z-score),[31],0.489
same,glycan array binding signal (z-score),[32],2.82
same,glycan array binding signal (z-score),[33],-0.519
same,glycan array binding signal (z-score),[34],1.42
same,glycan array binding signal (z-score),[35],-0.437
same,glycan array binding signal (z-score),[36],-0.225
same,glycan array binding signal (z-score),[37],0.104
same,glycan array binding signal (z-score),[38],-0.442
same,glycan array binding signal (z-score),[39],-0.004
same,glycan array binding signal (z-score),[40],-1.13
same,glycan array binding signal (z-score),[41],0.006
same,glycan array binding signal (z-score),[42],-0.412
same,glycan array binding signal (z-score),[43],-0.882
same,glycan array binding signal (z-score),[44],-0.819
same,glycan array binding signal (z-score),[45],0.642
same,glycan array binding signal (z-score),[46],0.319
same,glycan array binding signal (z-score),[47],1.64
same,glycan array binding signal (z-score),[48],-0.493
same,glycan array binding signal (z-score),[49],-0.127
same,glycan array binding signal (z-score),[50],-0.278
same,glycan array binding signal (z-score),[51],13.2
same,glycan array binding signal (z-score),[52],-0.736
same,glycan array binding signal (z-score),[53],-0.755
